Where a chain is given by its changes, count along the chain named.
Columns and labels:
Assay in all cases: PBM; 200 nM protein, PBS
Details in all cases: dsDNA, one strand shown
NKX2-5 = NKX2-5 (Homo sapiens, UniProt P52952 125-210)
HOXD13 [1] = biological target: HOXD13 (Homo sapiens, UniProt P35453 263-343, T313R)
HOXD13 [2] = biological target: HOXD13 (Homo sapiens, UniProt P35453 263-343)
HOXD13 [3] = biological target: HOXD13 (Homo sapiens, UniProt P35453 263-343, T313A)
NKX3-2 [4] = biological target: NKX3-2 (Homo sapiens, UniProt P78367 192-278, P234S)
NKX3-2 (Homo sapiens, UniProt P78367 192-278, P234S), sequence (P78367 192-278 P234S): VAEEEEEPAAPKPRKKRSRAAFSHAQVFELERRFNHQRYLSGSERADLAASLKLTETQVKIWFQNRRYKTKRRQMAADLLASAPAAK

NKX3-2 [5] = biological target: NKX3-2 (Homo sapiens, UniProt P78367 192-278)
NKX3-2 (Homo sapiens, UniProt P78367 192-278), sequence (P78367 192-278): as the sequence (P78367 192-278 P234S) above, with S43P counted along it

CRX = CRX (Homo sapiens, UniProt O43186 26-111, R41L)
CRX, sequence (O43186 26-111 R41L): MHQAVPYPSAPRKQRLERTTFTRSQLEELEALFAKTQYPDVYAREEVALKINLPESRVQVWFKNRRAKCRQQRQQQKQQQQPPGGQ

SIX6 [6] = biological target: T1, SIX6 (Homo sapiens, UniProt O95475 114-200, L167I)
T1 sequence: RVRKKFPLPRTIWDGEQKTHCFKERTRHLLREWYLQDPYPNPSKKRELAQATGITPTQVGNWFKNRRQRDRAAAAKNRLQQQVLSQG

SIX6 [7] = biological target: T2, SIX6 (Homo sapiens, UniProt O95475 114-200, L143V)
T2 sequence: T1 sequence with L30V, I54L

SIX6 [8] = biological target: T3, SIX6 (Homo sapiens, UniProt O95475 114-200, H141N)
T3 sequence: T1 sequence with H28N, I54L

SIX6 [9] = biological target: T4, SIX6 (Homo sapiens, UniProt O95475 114-200, T165P)
T4 sequence: T1 sequence with T52P, I54L

SIX6 [10] = biological target: T5, SIX6 (Homo sapiens, UniProt O95475 114-200, L167M)
T5 sequence: T1 sequence with I54M

SIX6 [11] = biological target: T6, SIX6 (Homo sapiens, UniProt O95475 114-200, L143M)
T6 sequence: T1 sequence with L30M, I54L

SIX6 [12] = biological target: T7, SIX6 (Homo sapiens, UniProt O95475 114-200, L143I)
T7 sequence: T1 sequence with L30I, I54L

SIX6 [13] = biological target: T8, SIX6 (Homo sapiens, UniProt O95475 114-200, T165G)
T8 sequence: T1 sequence with T52G, I54L

SIX6 [14] = biological target: T9, SIX6 (Homo sapiens, UniProt O95475 114-200, T139Q)
T9 sequence: T1 sequence with T26Q, I54L

SIX6 [15] = biological target: T10, SIX6 (Homo sapiens, UniProt O95475 114-200, T165A)
T10 sequence: T1 sequence with T52A, I54L

SIX6 [16] = biological target: T11, SIX6 (Homo sapiens, UniProt O95475 114-200, L167V)
T11 sequence: T1 sequence with I54V

SIX6 [17] = biological target: T12, SIX6 (Homo sapiens, UniProt O95475 114-200)
T12 sequence: T1 sequence with I54L

SIX6 [18] = biological target: T13, SIX6 (Homo sapiens, UniProt O95475 114-200, T165I)
T13 sequence: T1 sequence with T52I, I54L

HOXD13 (Homo sapiens, UniProt P35453 263-343, T313A), sequence (P35453 263-343 T313A): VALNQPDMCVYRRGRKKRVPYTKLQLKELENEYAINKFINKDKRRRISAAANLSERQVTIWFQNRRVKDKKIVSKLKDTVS
HOXD13 (Homo sapiens, UniProt P35453 263-343), sequence (P35453 263-343): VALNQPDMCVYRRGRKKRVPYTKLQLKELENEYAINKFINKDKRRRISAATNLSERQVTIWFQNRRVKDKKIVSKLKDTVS
HOXD13 (Homo sapiens, UniProt P35453 263-343, T313R), sequence (P35453 263-343 T313R): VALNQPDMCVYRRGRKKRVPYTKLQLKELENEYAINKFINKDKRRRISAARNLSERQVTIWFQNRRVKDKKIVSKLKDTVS
NKX2-5, sequence (P52952 125-210): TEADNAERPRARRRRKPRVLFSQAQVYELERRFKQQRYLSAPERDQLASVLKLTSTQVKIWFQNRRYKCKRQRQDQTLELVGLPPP

AAGTAGGG was tested, and the binding signal (NKX2-5) was 10.9 upbm affinity estimate (log intensity, higher = more binding, comparable within an allelic series).

CGGCGAAC was tested, and the binding signal (NKX2-5) was 8.62 upbm affinity estimate (log intensity, higher = more binding, comparable within an allelic series).

For ACTAGTAC, the binding signal (NKX2-5) was 10.7 upbm affinity estimate (log intensity, higher = more binding, comparable within an allelic series).

With ACACTCTG the binding signal (NKX2-5) was 10.5 upbm affinity estimate (log intensity, higher = more binding, comparable within an allelic series).

With CGGGTGGC the binding signal (NKX2-5) was 8.57 upbm affinity estimate (log intensity, higher = more binding, comparable within an allelic series).

ATTAATTA was tested, and the binding signal (HOXD13 [1]) was 10.8 upbm affinity estimate (log intensity, higher = more binding, comparable within an allelic series), the binding signal (HOXD13 [2]) was 11.8 upbm affinity estimate (log intensity, higher = more binding, comparable within an allelic series) and the binding signal (HOXD13 [3]) was 11.6 upbm affinity estimate (log intensity, higher = more binding, comparable within an allelic series).

ATTAATTG was tested, and the binding signal (HOXD13 [1]) was 10.7 upbm affinity estimate (log intensity, higher = more binding, comparable within an allelic series).

ATTAATGA was tested, and the binding signal (HOXD13 [1]) was 10.7 upbm affinity estimate (log intensity, higher = more binding, comparable within an allelic series), the binding signal (HOXD13 [2]) was 11.9 upbm affinity estimate (log intensity, higher = more binding, comparable within an allelic series) and the binding signal (HOXD13 [3]) was 11.7 upbm affinity estimate (log intensity, higher = more binding, comparable within an allelic series).

For ACTAATTG, the binding signal (NKX3-2 [4]) was 11.8 upbm affinity estimate (log intensity, higher = more binding, comparable within an allelic series) and the binding signal (NKX3-2 [5]) was 11.8 upbm affinity estimate (log intensity, higher = more binding, comparable within an allelic series).

With CTAATTAC the binding signal (NKX3-2 [4]) was 11.6 upbm affinity estimate (log intensity, higher = more binding, comparable within an allelic series) and the binding signal (NKX3-2 [5]) was 11.7 upbm affinity estimate (log intensity, higher = more binding, comparable within an allelic series).

With ATTAATAG the binding signal (HOXD13 [1]) was 10.9 upbm affinity estimate (log intensity, higher = more binding, comparable within an allelic series), the binding signal (HOXD13 [2]) was 11.8 upbm affinity estimate (log intensity, higher = more binding, comparable within an allelic series) and the binding signal (HOXD13 [3]) was 11.8 upbm affinity estimate (log intensity, higher = more binding, comparable within an allelic series).

AATTAATC was tested, and the binding signal (CRX) was 12.5 upbm affinity estimate (log intensity, higher = more binding, comparable within an allelic series).

For CTAATTGA, the binding signal (NKX3-2 [4]) was 11.5 upbm affinity estimate (log intensity, higher = more binding, comparable within an allelic series) and the binding signal (NKX3-2 [5]) was 11.6 upbm affinity estimate (log intensity, higher = more binding, comparable within an allelic series).

For CAATTAAC, the binding signal (HOXD13 [3]) was 11.6 upbm affinity estimate (log intensity, higher = more binding, comparable within an allelic series).

For GGCAGGCC, the binding signal (HOXD13 [1]) was 9.41 upbm affinity estimate (log intensity, higher = more binding, comparable within an allelic series), the binding signal (HOXD13 [2]) was 9.41 upbm affinity estimate (log intensity, higher = more binding, comparable within an allelic series) and the binding signal (HOXD13 [3]) was 9.35 upbm affinity estimate (log intensity, higher = more binding, comparable within an allelic series).

CAATTAAA was tested, and the binding signal (HOXD13 [1]) was 10.7 upbm affinity estimate (log intensity, higher = more binding, comparable within an allelic series), the binding signal (HOXD13 [2]) was 11.7 upbm affinity estimate (log intensity, higher = more binding, comparable within an allelic series) and the binding signal (HOXD13 [3]) was 11.7 upbm affinity estimate (log intensity, higher = more binding, comparable within an allelic series).

CCAATTAA was tested, and the binding signal (HOXD13 [1]) was 10.8 upbm affinity estimate (log intensity, higher = more binding, comparable within an allelic series), the binding signal (HOXD13 [2]) was 11.9 upbm affinity estimate (log intensity, higher = more binding, comparable within an allelic series) and the binding signal (HOXD13 [3]) was 11.8 upbm affinity estimate (log intensity, higher = more binding, comparable within an allelic series). The binding signal (NKX3-2 [4]) was 11.7 upbm affinity estimate (log intensity, higher = more binding, comparable within an allelic series) and the binding signal (NKX3-2 [5]) was 11.8 upbm affinity estimate (log intensity, higher = more binding, comparable within an allelic series).

For GGCAATTA, the binding signal (NKX3-2 [4]) was 11.8 upbm affinity estimate (log intensity, higher = more binding, comparable within an allelic series) and the binding signal (NKX3-2 [5]) was 11.9 upbm affinity estimate (log intensity, higher = more binding, comparable within an allelic series).

With CCAGGTCC the binding signal (SIX6 [6]) was 9.09 upbm affinity estimate (log intensity, higher = more binding, comparable within an allelic series), the binding signal (SIX6 [7]) was 8.75 upbm affinity estimate (log intensity, higher = more binding, comparable within an allelic series) and the binding signal (SIX6 [8]) was 8.99 upbm affinity estimate (log intensity, higher = more binding, comparable within an allelic series). The binding signal (SIX6 [9]) was 8.71 upbm affinity estimate (log intensity, higher = more binding, comparable within an allelic series), the binding signal (SIX6 [10]) was 8.79 upbm affinity estimate (log intensity, higher = more binding, comparable within an allelic series) and the binding signal (SIX6 [11]) was 9.02 upbm affinity estimate (log intensity, higher = more binding, comparable within an allelic series). The binding signal (SIX6 [12]) was 8.99 upbm affinity estimate (log intensity, higher = more binding, comparable within an allelic series), the binding signal (SIX6 [13]) was 9.06 upbm affinity estimate (log intensity, higher = more binding, comparable within an allelic series) and the binding signal (SIX6 [14]) was 9.28 upbm affinity estimate (log intensity, higher = more binding, comparable within an allelic series). The binding signal (HOXD13 [1]) was 9.45 upbm affinity estimate (log intensity, higher = more binding, comparable within an allelic series), the binding signal (SIX6 [15]) was 9.07 upbm affinity estimate (log intensity, higher = more binding, comparable within an allelic series) and the binding signal (HOXD13 [2]) was 9.43 upbm affinity estimate (log intensity, higher = more binding, comparable within an allelic series). For the same sequence, the binding signal (SIX6 [16]) was 9 upbm affinity estimate (log intensity, higher = more binding, comparable within an allelic series), the binding signal (SIX6 [17]) was 9.04 upbm affinity estimate (log intensity, higher = more binding, comparable within an allelic series) and the binding signal (SIX6 [18]) was 9.08 upbm affinity estimate (log intensity, higher = more binding, comparable within an allelic series). The binding signal (HOXD13 [3]) was 9.65 upbm affinity estimate (log intensity, higher = more binding, comparable within an allelic series).

For CTTGCGGC, the binding signal (NKX3-2 [4]) was 10.7 upbm affinity estimate (log intensity, higher = more binding, comparable within an allelic series) and the binding signal (NKX3-2 [5]) was 10.6 upbm affinity estimate (log intensity, higher = more binding, comparable within an allelic series).

CCCAGGCG was tested, and the binding signal (NKX3-2 [4]) was 10.6 upbm affinity estimate (log intensity, higher = more binding, comparable within an allelic series) and the binding signal (NKX3-2 [5]) was 10.6 upbm affinity estimate (log intensity, higher = more binding, comparable within an allelic series).

ATTAATGC was tested, and the binding signal (CRX) was 11 upbm affinity estimate (log intensity, higher = more binding, comparable within an allelic series).

For GGAGCGCA, the binding signal (SIX6 [6]) was 8.88 upbm affinity estimate (log intensity, higher = more binding, comparable within an allelic series), the binding signal (SIX6 [7]) was 8.9 upbm affinity estimate (log intensity, higher = more binding, comparable within an allelic series) and the binding signal (SIX6 [8]) was 8.88 upbm affinity estimate (log intensity, higher = more binding, comparable within an allelic series). For the same sequence, the binding signal (SIX6 [9]) was 8.9 upbm affinity estimate (log intensity, higher = more binding, comparable within an allelic series), the binding signal (SIX6 [10]) was 8.87 upbm affinity estimate (log intensity, higher = more binding, comparable within an allelic series) and the binding signal (SIX6 [11]) was 8.97 upbm affinity estimate (log intensity, higher = more binding, comparable within an allelic series). For the same sequence, the binding signal (SIX6 [12]) was 8.85 upbm affinity estimate (log intensity, higher = more binding, comparable within an allelic series), the binding signal (SIX6 [13]) was 8.87 upbm affinity estimate (log intensity, higher = more binding, comparable within an allelic series) and the binding signal (SIX6 [14]) was 8.78 upbm affinity estimate (log intensity, higher = more binding, comparable within an allelic series). The binding signal (SIX6 [15]) was 8.96 upbm affinity estimate (log intensity, higher = more binding, comparable within an allelic series), the binding signal (SIX6 [16]) was 8.93 upbm affinity estimate (log intensity, higher = more binding, comparable within an allelic series) and the binding signal (SIX6 [17]) was 8.87 upbm affinity estimate (log intensity, higher = more binding, comparable within an allelic series). The binding signal (SIX6 [18]) was 8.91 upbm affinity estimate (log intensity, higher = more binding, comparable within an allelic series).

With GAGGGGGC the binding signal (CRX) was 8.14 upbm affinity estimate (log intensity, higher = more binding, comparable within an allelic series).
